TrxR1 substrate = is turned over as a substrate by rat TrxR1. 390,000 tested, 0.01% active. Potency, µM (top dose mostly 114 µM), without a hit: at the top dose activity change, negative = substrate turnover. O89049. purified TrxR1 substrate turnover, NADPH consumption readout. AID 588456; further: potency means the concentration at half of the fitted maximal effect; nearly all actives have a fitted effect of over 50% in size
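Rat TrxR1, dispensed at 90 nM, was prereduced with 400 uM NADPH (final) for 5 min at ~22 deg C, then incubated with compound 15 min before 400 uM selenite. A first-read NADPH fluorescence drop versus no-compound background flagged substrates.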
VP16 counter = inhibits Gal4-VP16 luciferase reporter, ROR gamma counter-screen; Drosophila S2 Gal4-VP16 UAS-luciferase, luminescence, 20 h; Potency, µM (series often up to 53.6 µM), without a hit: top-dose activity, negative = inhibition, hits mostly inhibitors; 310,000 tested, 3.5% active; AID 2546;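 further: Gal4-VP16 expression switched on by copper sulfate through the metallothionein promoter; potency means the concentration at half of the fitted maximal effect; nearly all actives have a fitted effect of over 50% in size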
Coupling enz = coupling enzyme interference in Giardia aldolase counter-screen; AID 2472; activity change, negative = inhibition, % at 58.2 µM, hits read low; 290,000 tested, 0.67% active; coupling enzyme system counterscreen, AmpLite Red fluorescence; in the data active means activity change below about -30%
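Counterscreen of the coupled detection system alone, without aldolase: glyceraldehyde-3-phosphate coupling enzymes plus AmpLite Red readout. Compounds at 57.5 uM final, 10 min RT preincubation, 20 min RT reaction, fluorescence 525/598 nm.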
TrxR1 inh = inhibitors of rat thioredoxin reductase 1; O89049; recombinant rTrxR1, NADPH fluorescence consumption, selenite substrate; Potency, µM (highest dose often 114 µM), without a hit: top-dose activity change, negative = inhibition, hits mostly inhibitors; 390,000 tested, 1% active; AID 588453; further: potency means the concentration at half of the fitted maximal effect; nearly all actives have a fitted effect of over 65% in size
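Rat TrxR1 (90 nM in the dispensed reagent) was pre-reduced with 400 uM NADPH for 5 min at room temperature, then incubated with compound for 15 min. After 400 uM selenite was added, NADPH fluorescence (Ex 340/Em 450 nm) was followed for 8 min.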
GALK inhibitor = blocks human galactokinase activity | P51570 | Purified GALK, Kinase-Glo residual ATP luminescence | Potency, µM (doses to about 57.5 µM), for the others: top-dose activity change, negative = inhibition, hits mostly inhibitors | 270,000 tested, 0.007% active | AID 1868; further: potency means the concentration at half of the fitted maximal effect
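Galactose (100 uM) and ATP (35 uM) were turned over by 5 nM GALK for 1 h at RT. Kinase-Glo Plus then converted the remaining ATP into a luminescent signal.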
RORg inh = inhibitors of mouse ROR gamma transcriptional activity; P51450; Drosophila S2 Gal4-RORgamma UAS-luciferase reporter, 20 h; Potency, µM (highest dose often 53.6 µM), without a hit: top-dose activity change, negative = inhibition, actives largely listed as inhibitors; 310,000 tested, 5.4% active; AID 2551; further: potency means the concentration at half of the fitted maximal effect; nearly all actives have a fitted effect of over 60% in size
Target sequence (P51450 whole entry, looked up, the tested form may be a part): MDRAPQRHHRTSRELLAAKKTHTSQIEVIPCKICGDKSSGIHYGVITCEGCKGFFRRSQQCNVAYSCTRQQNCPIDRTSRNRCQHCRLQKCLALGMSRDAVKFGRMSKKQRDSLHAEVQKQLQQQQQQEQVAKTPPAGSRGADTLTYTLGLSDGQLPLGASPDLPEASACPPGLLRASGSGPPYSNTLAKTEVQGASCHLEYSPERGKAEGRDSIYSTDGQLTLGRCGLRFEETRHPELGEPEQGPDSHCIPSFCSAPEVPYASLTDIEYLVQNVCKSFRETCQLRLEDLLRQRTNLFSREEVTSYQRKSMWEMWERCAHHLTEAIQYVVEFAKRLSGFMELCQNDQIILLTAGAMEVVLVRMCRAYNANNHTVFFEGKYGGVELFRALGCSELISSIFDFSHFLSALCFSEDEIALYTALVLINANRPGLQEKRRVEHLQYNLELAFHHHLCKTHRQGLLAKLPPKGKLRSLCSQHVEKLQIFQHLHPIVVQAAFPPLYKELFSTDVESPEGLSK
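Luminescence from a UAS-regulated Photinus luciferase reporter in stably transfected Drosophila Schneider cells is measured; decreased signal marks ROR gamma inhibition. Fusion expression is induced by 700 uM copper sulfate for 20 hr.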
The depositor's hits bear a star; ? = inconclusive; nt = no result shown; [ ] = another dose, or the depositor's remark. A selection: hits, their analogues and other compounds. The true share with any hit is near 5.9%. Unless noted, the call rests on the fitted dose curve; in most records, active means well fitted curve in the direction sought with a large enough effect; inconclusive means small, poorly fitted or top-dose-only effect, or another doubt; inactive means no such curve, though single readings can be large; an effect the other way counts as inactive or inconclusive. On the % scale 0 is the no-effect control and ±100 the full control effect.

SMILES | TrxR1 substrate | VP16 counter | Coupling enz | TrxR1 inh | GALK inhibitor | RORg inh
O=S(=O)(c1ccccc1)c1nc(-c2ccccc2)oc1N1CCCCC1 | 3% | 4% | 5 | 45µM* | 2% | 0%
Cc1ccccc1NC1=C(Cl)C(=O)OC1OC(=O)c1ccco1 (stereo not drawn) | -4% | -28% | 7 | -18% | 0% | 10µM*
Cc1cc(C)nc(N/N=C/C2=C(N3CCOCC3)C(=C\c3ccc(Cl)cc3)/CC2)n1 | 0% | ? | -5 | ? | -2% | 10µM*
COc1ccc(NC(=O)CSc2nnc(COc3ccccc3)n2Cc2ccco2)cc1OC | -5% | 11µM* | 3 | -11% | 8% | -40%
C=C(C)C1Cc2c(C)nn(-c3cccc4ccccc34)c2C1 (stereo not drawn) | -6% | ? | 4 | -10% | 2% | 14µM*
NS(=O)(=O)c1ccc(CCNCc2cc(Br)ccc2OCc2ccccc2F)cc1 | -10%[57.1 µM] | 13µM* | 0 | 23%[57.1 µM] | -1% | -18%
Nc1nonc1-n1nnc(C(=O)N/N=C/C=C/c2ccccc2)c1CSC1=NCCS1 | 6%[57.1 µM] | 3.2µM* | -2 | 8%[57.1 µM] | -2% | 1.4µM*
CCc1[nH]nc2c1C(Cc1ccccc1)C(C#N)=C(N)O2 (stereo not drawn) | -2% | -12% | -2 | ? | 2% | 26%
COc1cc(O)c2c(c1)OC(C)(C)CC2=O | 7%[57.1 µM] | 15% | 0 | 17%[57.1 µM] | -2% | 7%
Cc1ccc(C(=O)CSc2nc(C(C)C)nc3ccccc23)cc1 | -9% | 6% | -3 | -5% | 2% | ?
COc1ccc(-c2cc(C(=O)OCC(=O)c3ccc(C)c([N+](=O)[O-])c3)c3ccccc3n2)cc1 | 7% | ? | -1 | -6% | 0% | 1%
COc1cccc(C(=O)NC(=S)Nc2nnn(C)n2)c1 | -8% | 11µM* | -4 | ? | 0% | 8.9µM*
Cc1ccc2cc(CCNC(=O)c3ccco3)c(=O)[nH]c2c1C | 11% | -17% | 2 | 5% | 0% | 33%
Cc1nnnn1/C(=C\c1ccccc1)C(=O)OCC(=O)Nc1ccc(Cl)cc1F | 10% | nt | nt | ? | nt | nt
Fc1ccccc1/C=N/n1cc(-c2ccccc2)[nH]c1=S | 21% | 8.9µM* | 5 | 15% | 5% | 1.4µM*
Cc1cccc(C(=O)NC(=S)Nc2ccccc2C(=O)O)c1 | 8% | -10% | -3 | -22% | 0% | 1%
CC1(C)S/C(=N/N=C/c2ccco2)NC1=O | -18% | 7.9µM* | -1 | -11% | -1% | 13µM*
O=C(Nc1nnc(SCC(=O)N2CCOCC2)s1)c1ccccc1Cl | -1% | 6.3µM* | 2 | 5% | 0% | 10µM*
O=C(Cc1cccs1)NNC(=S)NC(=O)c1ccc(F)c(F)c1 | 0% | 5.6µM* | -22 | ? | 1% | 6.3µM*
COC(=O)Cc1cc(=O)n2c(nc3ccccc32)[nH]1 | 71% | nt | nt | 1% | nt | nt
Cc1cccc(C(=O)N/N=C/c2ccccn2)c1 | -17% | 14µM* | 4 | -12% | 0% | 6.3µM*
Cc1nc(SC(C(=O)c2ccccc2)c2ccccc2)nc2ccccc12 (stereo not drawn) | -9% | 3% | 3 | -5% | 0% | -6%
COc1cc(C2C(C(=O)c3ccc(C)o3)=C(O)C(=O)N2c2cc(C)on2)ccc1OCc1ccccc1 (stereo not drawn) | -7% | 2% | 7 | 12% | 11% | 9%
NC(=O)c1ccccc1OCCOCCOCCOc1ccccc1C(N)=O | 0%[57.1 µM] | 3% | 0 | -4%[57.1 µM] | 0% | -11%
CCOC(=O)NNc1ccc2nonc2c1[N+](=O)[O-] | -34% | ? | -44* | ? | -1% | -35%
SMILES | TrxR1 substrate | VP16 counter | Coupling enz | TrxR1 inh | GALK inhibitor | RORg inh
CCCc1[nH]nc2c1C(Cc1ccccc1)C(C#N)=C(N)O2 (stereo not drawn) | -2% | -6% | 3 | ? | 6% | 8%
CCOC(=O)C(C)Sc1nc(-c2ccccc2)ccc1C#N (stereo not drawn) | -1% | nt | nt | 8% | nt | nt
O=[N+]([O-])c1ccc(O/N=[N+](\[O-])N2CCCC2)c([N+](=O)[O-])c1 | -7% | nt | nt | 18µM* | nt | nt
CCn1cc(C(=O)NN)c(=O)c2cc(F)c(N3CCN(C)CC3)cc21 | -5% | 2% | -2 | -4% | 1% | 19%
O=C(O)c1ccc(NC(=S)NCc2ccccc2)cc1 | 2% | 7% | 0 | -10% | -3% | -35%
S=C(Nc1ccc(Oc2ccccc2)cc1)N1CCN(c2ccccn2)CC1 | -3%[57.1 µM] | ? | 2 | 5%[57.1 µM] | -2% | 11µM*
COc1ccccc1NC(=O)C1CCN(C(=O)c2ccco2)CC1 | 0% | -4% | -1 | 11% | 0% | -5%
O=C(Cc1ccccc1)Nc1ccc(NC(=O)c2ccccc2)c(Cl)c1 | -2% | 19% | 1 | 17% | 0% | ?
COc1ccccc1C1C(C#N)=C(N)Oc2cc(C)n(Cc3ccccn3)c(=O)c21 (stereo not drawn) | -1% | -4% | -21 | -13% | 4% | 5%
CCCc1nc(SCC(=O)NCC2CCCO2)c2c(=O)n(C)c(=O)n(C)c2n1 (stereo not drawn) | 4% | 2% | nt | 13% | 3% | -18%
CC(=O)OCCCN1c2ccccc2Nc2nnc(-c3ccccc3)cc21 | 1% | ? | -5 | 3% | -4% | 11µM*
CCn1nnnc1NC(=O)c1cccc(OC)c1 | 14%[57.1 µM] | -6% | 0 | 33%[57.1 µM] | 3% | -2%
Cn1c(=O)c2c(nc(NCc3ccc4c(c3)OCO4)n2Cc2ccccc2F)n(C)c1=O | -2%[57.1 µM] | 18µM* | 1 | 17%[57.1 µM] | -7% | 1%
Cc1ccc(-c2n[nH]c(=S)n2/N=C/C=C/c2ccccc2[N+](=O)[O-])cc1 | 9% | -24% | 0 | 18% | -2% | 4.5µM*
Cc1cccc(C(=O)O/N=C(\N)c2ccccn2)c1 | 2% | 10µM* | -3 | 8% | 18% | 13µM*
Fc1ccc(C2CCCN2Cc2nc(CC3CC3)no2)cc1 (stereo not drawn) | 9% | -12% | 3 | 21% | 4% | 8%
Cc1ccc(C(=O)NC(Cc2cccc(C(F)(F)F)c2)C(=O)O)cc1 (stereo not drawn) | -1% | nt | nt | 5% | nt | nt
CCN(CC)S(=O)(=O)c1cc(NC(=O)COC(=O)CCC(=O)c2cccs2)ccc1C | -2%[57.1 µM] | -1%[10 µM] | 2 | 2%[57.1 µM] | -3% | 21%
S=c1[nH]nc(-c2ccccn2)n1/N=C/c1ccc(-c2ccccc2Br)o1 | -6% | 0% | 3 | -29% | 2% | 10µM*
Cc1nnnn1/C(=C\c1ccccc1)C(=O)OCC(=O)Nc1cccc(S(=O)(=O)N(C)C)c1 | -8% | nt | nt | 13µM* | nt | nt

Screening results from PubChem BioAssay.
